Hits are enriched below; roughly 4.8% of the tested compounds scored in any of these assays.
USP2a block = inhibitors of human ubiquitin-specific protease USP2a | USP2 core, Ub-CHOP2 coupled fluorogenic reporter, 485/531 | Potency, µM (highest dose often 38.3 µM), inactives show at the highest dose activity change, negative = inhibition, actives largely listed as inhibitors | 330,000 tested, 0.01% active | AID 463254;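 further: potency means the concentration at half of the fitted maximal effect; plate controls were DMSO wells for no effect and full inhibition by NEM control for full effect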
Target sequence (O75604 whole entry, looked up): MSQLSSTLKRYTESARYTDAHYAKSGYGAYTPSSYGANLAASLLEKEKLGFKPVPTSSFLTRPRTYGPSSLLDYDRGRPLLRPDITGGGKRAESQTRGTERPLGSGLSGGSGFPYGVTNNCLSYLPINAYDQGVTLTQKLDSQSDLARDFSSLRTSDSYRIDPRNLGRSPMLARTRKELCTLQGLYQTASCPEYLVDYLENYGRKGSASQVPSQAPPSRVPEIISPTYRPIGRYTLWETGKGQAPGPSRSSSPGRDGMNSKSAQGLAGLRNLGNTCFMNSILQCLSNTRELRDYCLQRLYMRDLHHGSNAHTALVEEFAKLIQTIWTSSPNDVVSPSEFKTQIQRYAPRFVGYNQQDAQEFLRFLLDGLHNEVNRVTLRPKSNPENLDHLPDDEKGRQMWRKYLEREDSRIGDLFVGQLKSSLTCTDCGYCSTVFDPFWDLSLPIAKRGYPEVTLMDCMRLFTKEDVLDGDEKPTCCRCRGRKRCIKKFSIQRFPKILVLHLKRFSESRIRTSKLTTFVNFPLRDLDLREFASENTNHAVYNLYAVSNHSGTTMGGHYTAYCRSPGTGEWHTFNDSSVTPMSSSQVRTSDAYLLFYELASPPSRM
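Deubiquitinase activity read as fluorescence (485/531 nm) after Ub-CHOP2 cleavage activates the enterokinase reporter on its substrate; USP2 core 10nM, Ub-CHOP2 and substrate 25nM each, 30min compound preincubation then 60min RT; data normalized to NEM, curves fitted.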
IL1B secr inh = inflammasome signaling inhibition, IL-1 beta readout | THP-1 LPS/ATP IL-1B secretion, AlphaLISA, 16 h; stronger effect = lower value | activity change, % at 57.5 µM | 360,000 tested, 4.7% active | AID 743279; in the data active means activity change below about -50%; inconclusive means mostly about -30% to -49%; further: on the % scale 0 is the no-effect control and ±100 the full control effect
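THP-1 cells pretreated 1 hr with compounds (up to 57.5 uM final), then stimulated with LPS (250 ng/mL final) plus ATP (1.25 mM final); secreted IL-1B measured by AlphaLISA after 16 hr, decreased signal indicating inhibition.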
USP1-UAF1 inh = blocks the human USP1/UAF1 deubiquitinase complex. O94782. recombinant USP1/UAF1, Ub-Rhodamine cleavage fluorescence. Potency, µM (titrated, usually from 57.1 µM), without a hit: at the top dose activity change, negative = inhibition, actives largely listed as inhibitors. 390,000 tested, 0.23% active; further: potency means the concentration at half of the fitted maximal effect; on the % scale 0 is the no-effect control and ±100 the full control effect; nearly all actives have a fitted effect of over 60% in size
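1 nM enzyme complex + cpd, 15 min RT; start with Ub-Rho 150nM final; kinetic fluorescence ex 480/em 540, 6 reads q60 s. Buffer 50mM HEPES pH 7.8, 0.5mM EDTA, 0.1 mg/ml BSA, 1mM TCEP, 0.01% Tween-20.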
ATXN viability = cell viability loss in ATXN counter-screen; S2 cells (HEK-293 line with an ATXN2-luciferase reporter) viability, CellTiter-Fluor protease fluorescence, 24 h; Potency, µM (series often up to 56.7 µM), hits mostly cytotoxic; 400,000 tested, 0.49% active; further: potency means the concentration at half of the fitted maximal effect; nearly all actives have a fitted effect of over 40% in size
ATXN2 expr inh = inhibitors of ATXN2 expression. HEK-293 ATXN2-luciferase reporter, luminescence, 24 h. 360,000 tested, 0.72% active. Potency, µM (doses to about 57 µM), inactives show top-dose activity change, negative = inhibition, actives largely listed as inhibitors; further: potency means the concentration at half of the fitted maximal effect; on the % scale 0 is the no-effect control and ±100 the full control effect; nearly all actives have a fitted effect of over 55% in size
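ATXN2-luciferase reporter cells (luciferase flanked by upstream and downstream ATXN2 gene portions) were treated 24 h at 37 °C with compounds at up to 57 uM. SteadyGlo luminescence gave expression; GF-AFC fluorescence gave viability.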
Active calls of the source: *; ! = not active in a repeat. Unless noted, the call rests on the fitted dose curve; in most records, active means well fitted curve in the direction sought with a large enough effect; inconclusive means small, poorly fitted or top-dose-only effect, or another doubt; inactive means no such curve, though single readings can be large; an effect the other way counts as inactive or inconclusive.

For CC(Nc1c([N+](=O)[O-])c(=O)oc2ccccc12)C(Cl)c1ccccc1 (centres undefined) the results were USP2a block -1%, IL1B secr inh -67*, USP1-UAF1 inh 0%, ATXN viability inactive and ATXN2 expr inh -10%.
`COc1cccc(Nc2nc3cc(C)ccc3nc2NS(=O)(=O)c2ccc(Cl)cc2)c1` gave USP1-UAF1 inh -14%, ATXN viability inconclusive and ATXN2 expr inh -2%.
Screening O=C(Nc1ccc(S(=O)(=O)N2CCOCC2)cc1)c1ccc(S(=O)(=O)N2CCOCC2)cc1 returned USP2a block 0%, IL1B secr inh 22, USP1-UAF1 inh -13%, ATXN viability inactive and ATXN2 expr inh 2%.
For CCOc1ccc(NC2=CC(=O)CCC2)cc1 the results were USP2a block 0%, IL1B secr inh 14, USP1-UAF1 inh -5%, ATXN viability inactive and ATXN2 expr inh -6%.
CCC(C(=O)NC(=O)NC(C)=O)c1ccccc1 (centres undefined) was read as ATXN viability inactive and ATXN2 expr inh -3%.
Screening COc1ccc(-c2nc(N)ncc2-c2ccccc2)c(O)c1 returned USP2a block 2%, IL1B secr inh -22, USP1-UAF1 inh -11%, ATXN viability inactive and ATXN2 expr inh 5%.
Screening CC(=O)c1c(C)[nH]c(C(=O)COC(=O)c2c(-c3ccccc3)noc2C)c1C returned USP2a block -1%, IL1B secr inh -6, USP1-UAF1 inh -13%, ATXN viability inactive and ATXN2 expr inh 1%.
Cc1ccccc1CN1CCC(CNC(=O)C2CCCN(c3ncnc4c3nc3n4CCCCC3)C2)CC1 (centres undefined) was read as USP2a block 1%, IL1B secr inh -86*, USP1-UAF1 inh -24%, ATXN viability inactive and ATXN2 expr inh -13%.
`CCO[C@@H]1OC(C(=O)NCc2nc3ccccc3[nH]2)=C[C@H](c2csc3ccccc23)[C@H]1CCCO` gave USP2a block -6%, IL1B secr inh -56*, USP1-UAF1 inh -12%, ATXN viability inconclusive and ATXN2 expr inh inconclusive.
Screening O=C(CSc1nn(-c2ccc(F)cc2)c(=S)s1)N1CCN(C(=O)c2ccco2)CC1 returned USP2a block -1%, IL1B secr inh -79*, USP1-UAF1 inh -6%, ATXN viability inactive and ATXN2 expr inh -12%.
Screening CCCCn1c2ccccc2c2nnc(SCC(=O)Nc3ccc(NC(C)=O)cc3)nc21 returned USP1-UAF1 inh inconclusive, ATXN viability inactive and ATXN2 expr inh 5%.
Screening O=C(COc1ccc(Cl)cc1)OCC(=O)N1CCOCC1 returned USP2a block 0%, IL1B secr inh 23, USP1-UAF1 inh -15%, ATXN viability inactive and ATXN2 expr inh 9%.
For CCOC(=O)C(C(=O)Nc1ccccc1)C1CCCCC1 (centres undefined) the results were USP2a block 1%, IL1B secr inh -21, USP1-UAF1 inh -9%, ATXN viability inactive and ATXN2 expr inh -6%.
For Cc1ccc(NC(=O)COC(=O)C2(CC(=O)NC(C)(C)C)CCCC2)cc1C the results were USP2a block 3%, IL1B secr inh -92*, USP1-UAF1 inh -22%, ATXN viability inconclusive and ATXN2 expr inh -19%.
Cc1cccc(NC(=O)CSc2nc3ccccc3c3nc(CCc4c(C)n[nH]c4C)nn23)c1 was read as USP2a block 2%, IL1B secr inh -10, USP1-UAF1 inh -13%, ATXN viability 16µM* and ATXN2 expr inh 32µM*!.
For Cc1cccc(Cn2ncc(Cl)c(Cl)c2=O)c1 the results were USP2a block 2%, IL1B secr inh -102*, USP1-UAF1 inh 3% and ATXN2 expr inh inconclusive.
For CCOc1ccccc1Nc1nc(-c2sc(C)nc2C)cs1 the results were USP2a block -3%, IL1B secr inh -23, USP1-UAF1 inh inconclusive, ATXN viability inactive and ATXN2 expr inh -5%.
For Cc1ccc2c(c1)c1c3n2CCCNC3CCC1 (centres undefined) the results were USP2a block -2%, IL1B secr inh -55*, USP1-UAF1 inh -16%, ATXN viability inactive and ATXN2 expr inh -17%.
For CCOc1ccc(N(C(=O)/C=C/C(=O)Nc2cc(C)on2)C(C(=O)NC2CCCC2)c2ccccc2C)cc1 (centres undefined) the results were USP2a block 3%, IL1B secr inh -24, USP1-UAF1 inh -20%, ATXN viability inconclusive and ATXN2 expr inh -9%.
`CN(c1cccc(Cl)c1)S(=O)(=O)c1cccc(C(=O)Nc2nc3ccccc3[nH]2)c1` gave USP2a block 2%, IL1B secr inh -62*, USP1-UAF1 inh -22%, ATXN viability inconclusive and ATXN2 expr inh inconclusive.
Screening Cc1ccc(S(=O)(=O)NC(=O)Nc2ccc(N(C)C)cc2)cc1 returned USP2a block 2%, IL1B secr inh -80*, USP1-UAF1 inh 18µM*, ATXN viability inconclusive and ATXN2 expr inh -19%.
`O=C(Nc1ccccc1)C1=C[C@@H](c2csc3ccccc23)C[C@@H](OCc2ccc(CO)cc2)O1` gave USP2a block -1%, IL1B secr inh 4, USP1-UAF1 inh -17%, ATXN viability inconclusive and ATXN2 expr inh inconclusive.
O=C1/C(=C/c2ccccc2)SC(=S)N1CCCC(=O)N1CCCCC1CCO (centres undefined) was read as USP2a block -7%, IL1B secr inh -59*, USP1-UAF1 inh -16%, ATXN viability inactive and ATXN2 expr inh -32%.
`CC(C)(C)c1ccccc1OCCOCCN1CCCCCC1` gave USP2a block -1%, IL1B secr inh -62*, USP1-UAF1 inh -10%, ATXN viability inactive and ATXN2 expr inh -17%.
`CC(=O)NNC(=O)CSc1nnc(-c2ccccc2)c(-c2ccccc2)n1` gave USP2a block 1%, IL1B secr inh -5, USP1-UAF1 inh inconclusive and ATXN viability inactive.
COc1ccc(-n2c(C)cc(C(=O)CN3C(=O)c4ccccc4C3=O)c2C)cc1 was read as USP2a block 1%, IL1B secr inh -12, USP1-UAF1 inh -19%, ATXN viability inactive and ATXN2 expr inh 8%.
`O=C(O)c1cn(C2CC2)c2cc(N3CCNCC3)c(F)cc2c1=O` gave ATXN viability inactive and ATXN2 expr inh 5%.
CCOC(=O)c1n[nH]n(-c2cc(Cl)cc(Cl)c2)c1=O was read as USP2a block -4%, IL1B secr inh 5, USP1-UAF1 inh -21%, ATXN viability inactive and ATXN2 expr inh -3%.
COc1cccc(/C=N/Nc2ncnc(Cl)c2N)c1O was read as USP2a block -8%, IL1B secr inh 14, USP1-UAF1 inh -12%, ATXN viability 11µM* and ATXN2 expr inh inconclusive.
O=C1OC(c2ccc3ccccc3c2O)(c2ccc3ccccc3c2O)c2ccccc21 was read as IL1B secr inh -51*, USP1-UAF1 inh inconclusive and ATXN2 expr inh inconclusive.

Compound activity (PubChem BioAssay)
